Data from PubChem BioAssay AID1276 (Columbia University Molecular Screening Center, 2008).
The campaign covered roughly 190,000 compounds. About 2,000 (1.1%) were called active.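 How the source made its calls: active means activation above a set limit, based on mean plus 3 SD of controls (cut at about 140% in these data); inconclusive means one replicate above the limit, the other below; inactive means the rest.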 Only a selection was taken, and actives are over-represented in it overall.

Test: activators of APP 5'UTR luciferase reporter, primary screen, SH-SY5Y cells (AID 1276)
Settings: SH-SY5Y APP 5'UTR luciferase reporter, luminescence; at 2 µM; active compounds read high; zero percent = DMSO vehicle wells

activation, inactive:
O=C(N/N=C/c1cc2c(cc1Br)OCO2)C1COc2ccccc2O1 (stereo unspecified) -5.77%
COc1ccc(C2=NOC(COC(=O)c3ccc4ccccc4n3)C2)cc1 (stereo unspecified) 16.6%
O=C(NCCC1=CCCCC1)c1ccc(Cl)c([N+](=O)[O-])c1 8.77%
O=C(NNC(=S)NCc1ccco1)C(c1ccccc1)c1ccccc1 19.5%
CCOC(=O)CSC1=N/C(=C/c2ccc(-n3cncn3)cc2)C(=O)N1C(C)=O -12%
O=C(O)CSCc1nc2ccccc2s1 -3.48%
CCc1nc2ccccc2c(C(=O)OC2CCCCC2=O)c1C (stereo unspecified) 2.83%
Cc1nn(-c2ccccc2)c2c1C(c1cccc([N+](=O)[O-])c1)N(c1ccccc1)C(=O)N2 (stereo unspecified) 11.7%
O=C(NCCOc1ccccc1)c1ccccc1 123%
CCc1ccc(-c2cc(C(=O)NN3CCN(C)CC3)c3ccccc3n2)cc1 47.9%
Nc1ccc(-c2nnc(-c3ccc(-c4ccccc4)cc3)o2)cc1 79.7%
Cc1c(C2=CCN(S(=O)(=O)c3ccc(Cl)cc3)CC2)c2ccccc2n1C -2.27%
CCCC(=O)Nc1cccc(-c2cn3ccsc3n2)c1 20.7%
O=C(Nc1ccc2c(c1)OCCO2)c1ccc(Cl)c(S(=O)(=O)N2CCCCC2)c1 30.1%
COc1ccc(-c2csc(NC(=O)CCCc3cccs3)n2)cc1 -2.07%
CN1CCN(/N=C2/C(=O)Nc3ccc([N+](=O)[O-])cc32)CC1 13.5%
O=[N+]([O-])c1ccc2[nH]c3c(c2c1)CCCC3O (stereo unspecified) -8.34%
Cc1cc(C)n(Cc2cnc(N3CCOCC3)s2)n1 22.6%
COC(=O)c1c(NC(C)=O)sc(C(=O)Nc2ccccc2OC)c1C 2.59%
Cc1ccc(NC(=O)CSc2nc(CSc3ccc(C)cc3)cc(=O)[nH]2)cc1 7.62%
COc1cccc(-c2nc(S(=O)(=O)c3ccccc3)c(N3CCOCC3)o2)c1 10.7%
O=c1cc(N2CCCCC2)c(-c2ccccc2)nn1Cc1cccc(F)c1 -6.8%
N/C(=N\OC(=O)Cc1ccc([N+](=O)[O-])cc1)c1ccccn1 60.6%
C/C(CC(=O)Nc1ccc(Cl)cc1)=N\NC(=O)C(=O)NCCO 6.46%
Cc1ccc(NC(=O)COC(=O)CCc2nc3ccccc3n2-c2ccccc2)c(C)c1 11.8%
O=C(CN1CCN(c2ncccn2)CC1)Nc1ccccc1C(F)(F)F -6.86%
C=CCN(C(=O)Nc1ccc2oc(C)nc2c1)c1ccccc1 11.6%
O=C(NCc1nnc(SCC(=O)N2CCC(Cc3ccccc3)CC2)o1)c1ccco1 -6.49%
O=C(Nc1nc2ccc(S(=O)(=O)N3CCCC3)cc2s1)C1CCCO1 (stereo unspecified) 2.99%
CC(Nc1ccccc1)c1cccnc1 (stereo unspecified) -12.4%
COc1ccc(-c2noc(-c3ccc(C)cc3)n2)cc1 38.2%
O=C(Nc1ccccc1)c1ccc2c(c1)OCO2 -58.8%
COc1ccc(-c2cn3cccnc3n2)cc1 35.2%
CCN(CC)CCNC(=O)c1sc2ncn(CC(=O)Nc3ccc(C)c(Cl)c3)c(=O)c2c1C 11.4%
Cc1ccccc1Nc1nc(N)nc(CSc2nnc3ccccn23)n1 59.9%
COc1cccc(C(=O)Nc2nc3ccc(S(C)(=O)=O)cc3s2)c1 61.6%
Cc1cccc(-n2ncc3c(N4CCc5ccccc54)ncnc32)c1 25.5%
Cc1cc(C)nc(Nc2cc([N+](=O)[O-])ccc2C)n1 -6.89%
Cc1ccc(OCC(=O)Nc2ccc(S(=O)(=O)Nc3ccccn3)cc2)cc1 0.31%
Cc1nc2ccccc2nc(=O)c1NNc1ccc([N+](=O)[O-])cc1 -4.38%
COc1ccccc1NC(=O)C1=C(C)NC(=O)NC1c1ccc(C)s1 (stereo unspecified) 12.8%
COC(=O)CN1C(=O)N/C(=C/c2ccc(OC)c(C)c2OC)C1=O -21.7%
COc1cccc2sc(NNC(=O)c3nc4ccccc4s3)nc12 7.9%
CNC(=S)N1N=C(c2ccccc2)CC1c1ccc(Br)cc1 (stereo unspecified) 16.3%
Cc1cccc(-n2c(=O)c3c(C)c(C)sc3n(CC(N)=O)c2=O)c1 -15.7%
NS(=O)(=O)c1ccc(NC(=O)COC(=O)C2(c3ccc(F)cc3)CCCC2)cc1 5.99%
Cc1nc(SCC(=O)Nc2cc(C)on2)c2c3c(sc2n1)CCCC3 -10.6%
Cc1ccnc(N2CCCC(C(=O)Nc3cc(F)ccc3C)C2)n1 (stereo unspecified) 30.3%
COc1cc([N+](=O)[O-])ccc1NC(=O)CN1CCCC1 -0.5%
CCCC1NC(=S)NC(C)=C1C(C)=O (stereo unspecified) -10.8%
COc1ccc(CN(C)C(C)C(=O)NC2CCCc3ccccc32)cc1 (stereo unspecified) 9.96%
O=C(NNC(=O)c1cc2c(s1)CCCC2)c1ccccc1 43.3%
CCc1ccc(NC(=O)N2CCN(c3ccccc3)CC2)cc1 1.57%
COc1ccccc1-c1cc(C(=O)N2CCCCC2)no1 113%
CCCCCC(=O)Nc1ccc2oc(-c3ccncc3)nc2c1 7.49%
COc1ccc(OC)c(C(=O)CSc2nnc(-c3cccs3)o2)c1 -1.75%
CC(NC(=O)CSc1nc2c(cc1C#N)CN(C)CC2)c1ccccc1 (stereo unspecified) 1.35%
O=c1[nH]c2ccccc2s1 -19.6%
O=C(CCC1CCCN(C(=O)Cc2ccc(F)cc2)C1)N1CCN(c2ccccn2)CC1 (stereo unspecified) 10.5%
NS(=O)(=O)c1ccc(Nc2nc(-c3ccccc3)cs2)cc1 52.2%
COc1ccc2nc(Nc3nc4ccc(NC(C)=O)cc4s3)sc2c1 20.2%
CCOc1ccc2nc(Nc3nc4ccc(NC(C)=O)cc4s3)sc2c1 -5.77%
CCc1ccc(-c2nnn(Cc3nc4ccccc4s3)n2)cc1 0.38%
CCC(=O)Oc1cccc(C(=O)Nc2ccc(-c3nnc(-c4ccco4)o3)cc2)c1 92.5%
CCCC1(C(=O)OC)NC(c2ccco2)C2C(=O)N(C)C(=O)C21 (stereo unspecified) 9.69%
O=C(Nc1ccc(F)cc1)N1CCCC(c2nc3c(nnn3Cc3ccccc3Cl)c(=O)[nH]2)C1 (stereo unspecified) -4.96%
OCCNc1nc2ccccc2[nH]1 16.1%
O=C(c1cccc(N2CCCC2=O)c1)N1CCOCC1 10.7%
O=C(O)CCCCc1nc2ccccc2s1 -11.6%
Cc1cc(Oc2ccc(Cl)cc2)nc(SCC(=O)c2ccccc2)n1 11.5%
C/C(=N/NC(=S)Nc1ccccc1)c1ccc2c(c1)OCO2 11.9%
CN1CCN(CCC(=O)N/N=C/C=C2\N(C)c3ccccc3C2(C)C)CC1 8.29%
c1cnc(Nc2nc(-c3ccc4ccccc4c3)cs2)nc1 29.6%
CCCCCOc1ccc(/C=C/C(=O)NCCc2nc3ccccc3[nH]2)cc1OC -0.79%
Cc1ncc(CC(=O)n2cc(C(=O)c3cc(Cl)ccc3O)cn2)s1 6.84%
CCOCCCNC(=S)N1CCC(NC(=O)C2CCCCC2)CC1 -16.3%
CCN1CCC2(CCN(Cc3cn[nH]c3-c3ccc(OC)c(F)c3)C2)C1 (stereo unspecified) -14.3%
NC1=NC(=O)C(Cc2cccc(Cl)c2)S1 (stereo unspecified) 11.8%
Cc1cccc(OC(=O)c2sc3ncn(C)c(=O)c3c2C)c1 62.6%
CC1CN(C(=S)SCC(=O)c2ccccc2)CC(C)O1 (stereo unspecified) -2.53%
Cc1ccc(-c2csc(NNC(=O)c3ccccc3)n2)cc1 3.5%
COc1ccc(C2CC(c3cccs3)=Nc3ccccc3S2)cc1OC (stereo unspecified) 2.96%
COCCNC(=O)c1ccc(N2CCC3(CC2)OCCO3)c([N+](=O)[O-])c1 5.47%
CN(c1ccc(C(=O)NCCC2=CCCCC2)cc1)S(C)(=O)=O 76%
COc1ccccc1Oc1ccc(N/C=C2/CCCC2=O)cc1 17.2%
COc1ccc(OC)c(/C=C/C(=O)OCC(=O)Nc2ccc3c(c2)OCCO3)c1 -19.2%
c1ccc(-c2[nH]ncc2-c2nc3ccccc3[nH]2)cc1 -1.2%
O=C(O)CCS(=O)(=O)c1ccc(-c2ccccc2)cc1 -3.35%
CCN(CC)CCOC(=O)c1ccc(NC(=O)CNC(=O)c2ccccc2)cc1 18.8%
O=C(Nc1nc(-c2ccc(-c3ccccc3)cc2)cs1)c1cnccn1 11%
Cc1cc(CNCc2c(C(=O)N(C)Cc3ccccc3)nc3ccccn23)nn1C 7.64%
COc1c(Cl)cc(C(=O)Nc2ccc(Cl)cn2)cc1Cl 34.7%
O=C(CSc1nnc(SCc2ccc(Cl)cc2)s1)N/N=C/c1ccccc1Cl -2.73%
COc1cc(C(=O)Nc2cc(C(F)(F)F)ccc2-n2cncn2)cc(OC)c1OC 0.9%

activation, active:
COc1ccc2nc(SCc3ccccc3)nc(C)c2c1 170%
O=C(c1cc(-c2cccs2)on1)N1CCCCC1 138%
O=C(Nc1ccccc1)Nc1nc2ccccc2s1 212%
Cc1cccc(-n2c(O)c(C=Nc3ccccc3N)c(=O)[nH]c2=O)c1 148%
COc1cccc(-c2nc3cc(C)ccc3o2)c1 172%
c1ccc(-c2noc(-c3cccs3)n2)nc1 209%
CC1CN/C(=C\C(=O)c2ccc(Br)cc2)C(=O)N1 (stereo unspecified) 138%
c1ccc(-n2ncc3c(N4CCCC4)ncnc32)cc1 160%
CC(C)CC(=O)N/C(N)=N/c1nc2ccccc2s1 203%
O=C(c1cnn(-c2ccc(Cl)cc2)c1)c1ccccc1O 177%
COc1cc(SC)ccc1C(=O)NCCOc1ccccc1Cl 143%
COc1ccccc1NC(=O)c1ccc(C)s1 141%
CN(C)S(=O)(=O)c1ccc2oc(SCC(=O)Nc3ccccc3F)nc2c1 135%
O=[N+]([O-])c1ccc2oc(-c3cccc(O)c3)nc2c1 184%
O=C(Nc1ccc(Cl)cn1)c1ccc2c(c1)OCCO2 199%
Cc1ccc2cc3cc(C(=O)N4CCCCCC4)oc3nc2c1 167%
COc1ccc(Nc2nc(-c3ccccc3)cs2)cc1 148%
Cc1ccc(-c2nc3ccccc3[nH]2)cc1N 201%
Cc1ccc(-n2cc3ccc([N+](=O)[O-])cc3n2)cc1 179%
Cc1cc(C)c2nc(NC(=O)C3CCCO3)sc2c1 (stereo unspecified) 159%
N/C(=N\OC(=O)c1ccc([N+](=O)[O-])cc1)c1ccccn1 149%
CCOc1ccc2nc(C(=O)N3CCCC(C)C3)sc2c1 (stereo unspecified) 158%
